How the values were obtained:
Assay in all cases: PBM binding z-score (relative to random genomic background probes); higher = stronger binding; sequences stand for … in GC…GCGATTGACAGCGTAGAATGAAGG
[1] = tested on: PPARg:RXRa DBDmut IVT, anti-RXR (DBD mutation: RXRa K156A/R161A, NR concentration 270 nM, RXRa partner concentration 90 nM)
Summary of the method: (§1)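 Custom Agilent 4×180K protein-binding microarrays carried double-stranded probes. Their 34-nt variable regions held direct-repeat seeds, single-nucleotide variants, half-site ablations and random human genomic background sequences. Arrays were incubated 1 h with ligand-free nuclear receptor dimers in PBS pH 7.4, 2% milk, 0.02% Triton X-100, 1 mM DTT, 0.2 mg/mL BSA and 0.4 mg/ml salmon testes DNA. Antibodies against each partner (one per run) detected binding, and scanned fluorescence was regression-normalized. Binding z-scores use random background probes as reference.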

[2] = tested on: PPARg:RXRa IVT, anti-PPARg (NR concentration 270 nM, RXRa partner concentration 90 nM)
Summary of the method: as §1

[3] = tested on: PPARg DBDmut:RXRa IVT, anti-PPARg (DBD mutation: PPARg1 K132A/R137A, NR concentration 270 nM, RXRa partner concentration 90 nM)
Summary of the method: as §1

[4] = tested on: PPARg DBDmut IVT, anti-PPARg (DBD mutation: PPARg1 K132A/R137A, NR concentration 270 nM)
Summary of the method: as §1

[5] = tested on: PPARg homodimer (NR concentration 180 nM)
Summary of the method: as §1

[6] = tested on: PXR:RXRa (NR concentration 270 nM, RXRa partner concentration 90 nM)
Summary of the method: as §1

[7] = tested on: PXR homodimer (NR concentration 270 nM)
Summary of the method: as §1

[8] = tested on: RARa:RXR (NR concentration 270 nM, RXRa partner concentration 90 nM)
Summary of the method: as §1

[9] = tested on: RARa homodimer (NR concentration 270 nM)
Summary of the method: as §1

[10] = tested on: RARb:RXRa (NR concentration 270 nM, RXRa partner concentration 90 nM)
Summary of the method: as §1

| Sequence | PBM binding z-score [1] | PBM binding z-score [2] | PBM binding z-score [3] | PBM binding z-score [4] | PBM binding z-score [5] | PBM binding z-score [6] | PBM binding z-score [7] | PBM binding z-score [8] | PBM binding z-score [9] | PBM binding z-score [10] |
| --- | --- | --- | --- | --- | --- | --- | --- | --- | --- | --- |
| ATCTCTAGGTAGCAAGTTCAGTGAAAGAGAGGAC | 0.208 | 0.604 | 0.0162 | 0.501 | 0.437 | 1.22 | 1.35 | 0.324 | 0.221 | 0.981 |
| GCTTACGGGTCAAAGGCTATAGCATGAATAGAAT | 3.78 | 4.33 | 0.463 | 0.898 | 1.36 | 3.22 | 0.0124 | 4.4 | -0.0609 | 3.69 |
| CGTCCAAGGTCATAGGAGGTCAGAGAAGACAGAT | 3.19 | 4.81 | 1.6 | 0.958 | 3.89 | 6.83 | 4.38 | 6.6 | 1.92 | 5.51 |
| ATCTCTAGGTAACCAAGTTAAGTGAATGCCGAAC | 3.43 | 2.78 | 0.758 | 1.07 | 0.347 | 0.282 | 0.739 | 0.368 | 1.13 | 0.317 |
| TGAATTAGGTTATAAGATCAGGGAACGTTGCAAA | 5.05 | 4.53 | 1.08 | 1.15 | 1.14 | -0.000172 | 0.301 | -0.0809 | 1.34 | 0.576 |
| CATGCTAGGTCAATGGTCAGCTAAAGCAGCTCGC | 3.11 | 3.53 | -0.274 | -0.0398 | 1.14 | 0.721 | -0.406 | 1.82 | -0.113 | 3.87 |
| CGAACTAGGTCATTGACAGGACAGTGAGTAGTAA | 8.17 | 8.32 | 0.587 | 2.61 | 1.63 | 1.38 | 0.241 | 2.09 | 0.277 | 3.6 |
| CGTCAAAGTTCAATTAAGGTAACGTAAAGCACGC | 0.465 | 2 | 1.09 | 1.89 | 3.06 | 5.26 | 3.98 | 3.88 | 1.69 | 4.78 |
| CGAACGAGGGCATGAGTTGATAGAAAATGCCGAT | 2.74 | 1.89 | -0.343 | -0.182 | 0.547 | 0.565 | 0.619 | 0.664 | 0.132 | 1.87 |
| AGAACGAGGGCACGTTGAGTTGATAGCAGAGTAG | 3.79 | 3.75 | 0.741 | -0.039 | 0.701 | 1.33 | 0.471 | 0.629 | -0.287 | 2.42 |
| TCATATAGGTAAATCCTAGGTGAAAGTCCGATCT | 3.48 | 2.8 | 0.825 | 0.675 | -0.358 | 0.68 | 0.175 | 1.11 | 0.51 | 0.592 |
| CCTGCTTGGTCATGGTCAGCTAATCTACAGTATG | 0.417 | 0.0763 | -1.17 | -0.614 | 0.0024 | -0.154 | -0.228 | -0.106 | -0.318 | 1.24 |
| CCTTACGGGTCACGAGGTTATCGCACGACGAGCG | 4.34 | 5.24 | 1.36 | 0.803 | 3.23 | 4.75 | 0.615 | 6.45 | 0.798 | 4.5 |
| TGTCAAAGTTCAAAGGTAACGGAAGTATCCACAC | 0.604 | 4.88 | 1.63 | 2.48 | 3.69 | 5.74 | 3.74 | 6.93 | 1.65 | 5.07 |
| TCATATAGGTAAACAGATGAAAGTCCGTAAGTTA | 3.98 | 2.76 | 1.5 | 0.808 | 0.603 | 0.869 | 0.583 | 0.622 | 1.28 | 0.483 |
| CCTACGGGGCCATTCAGAGGTCATTGATCATATG | 0.224 | 1.43 | -1.02 | -0.577 | 4.06 | 5.55 | 4.64 | 5.76 | 0.566 | 3.55 |
| CGAACGAGGGCATGAGTTGATAGGAAATGCCGAT | 2.5 | 1.68 | -1.02 | -0.376 | 0.547 | 0.35 | 0.349 | 0.4 | -0.46 | 1.88 |
| TCAGATAGGTAAATGCTAGGTGAAAGTCCGATCT | 2.06 | 0.684 | 0.761 | 0.0198 | 0.547 | 0.13 | -0.341 | 0.568 | -0.137 | 0.156 |
| TCGAGTAGGTTACCTATGGGGCATTCAGCTTTCT | 2.71 | 2.51 | -0.176 | -0.57 | -0.445 | 0.0182 | -0.655 | 0.469 | -0.643 | 0.753 |

| Sequence | PBM binding z-score [1] | PBM binding z-score [2] | PBM binding z-score [3] | PBM binding z-score [4] | PBM binding z-score [5] | PBM binding z-score [6] | PBM binding z-score [7] | PBM binding z-score [8] | PBM binding z-score [9] | PBM binding z-score [10] |
| --- | --- | --- | --- | --- | --- | --- | --- | --- | --- | --- |
| CCTTACAGGTCACTCCAGGTTATAGCATCGGAGT | 4.37 | 4.23 | 0.516 | 0.777 | 2.41 | 4.74 | 0.873 | 3.71 | 1.13 | 4.61 |
| ACAGACAGGTGATGAAGGTAACTCCGGCTATCAT | 0.0958 | 0.462 | 0.468 | 0.294 | -0.227 | 0.0944 | -0.1 | 0.357 | 0.0561 | 0.429 |
| AGAATGAGGTTATACGTCGATCAGGGAAGAAAGT | 2.6 | 2.09 | 0.671 | 0.354 | 0.876 | 0.925 | 0.396 | 1.51 | 0.313 | 1.34 |
| CCTTACGGGTCACGCCAGGTTATAGCATCGGAGT | 3.85 | 4.83 | 0.182 | 0.0773 | 2.19 | 5.46 | 0.316 | 4.98 | 1.14 | 4.35 |
| TCATATAGGTAATACAGGTGCAAGTCGGCATCTA | 3.87 | 2.67 | 1.02 | 0.643 | 0.337 | 1.07 | 0.613 | 0.828 | 1.43 | 0.563 |
| TCTAGCAGGCGAGAGGGTCACTCAAGAGGTACGG | 0.656 | -0.139 | -0.781 | -0.425 | 0.125 | 1.47 | -0.472 | 2.24 | -0.11 | 1.81 |
| CCTAGCAGGCCAATCTGGATCACTCAAGGCTTGA | 1.73 | 0.817 | -1.11 | -1.19 | -0.873 | -0.635 | -0.965 | -0.47 | -0.695 | 0.0834 |
| GCTCGGAGGACAAGGGCAGAGCTTTGTCCGTAGA | -0.664 | -0.527 | -1.1 | -1.88 | -0.96 | -0.518 | -0.927 | -0.516 | -1.17 | 1.4 |
| CCTACTGGGCCAAAAAGGGCATTGATGCCGATAA | 3.27 | 2.46 | -1.19 | -0.893 | 0.55 | -0.0509 | -0.102 | -0.0363 | -0.572 | 1.49 |
| CCAGATAGGTGAGAAGGTAACTCAGCCTCGATTA | 2.53 | 1.72 | -0.37 | -0.16 | 1.05 | 0.0792 | 0.177 | 0.307 | 0.419 | 0.76 |
| GATACCGGGTCAAGGCCAGAGTACGCGTATTGAT | 2.4 | 4.67 | 0.967 | 0.0234 | 0.895 | 2.62 | 0.124 | 2.97 | 0.054 | 3.9 |
| GCGACTGGGGCAAAGCAGGATACCATAAGGTTGG | 4.62 | 3.04 | -0.478 | -1.16 | -0.484 | -0.583 | -0.738 | -0.211 | -0.407 | 0.604 |
| ATCTCAAGGTAAAGTTCAGTGAAAGATCGATAGA | 0.17 | 1.36 | 1.42 | 1.27 | 1.71 | 2.26 | 2.1 | 1.78 | 1.65 | 2.97 |
| ACTATAAGTTGACTTAGGGCAACCGATACGACGC | -0.174 | 0.419 | 0.924 | 0.648 | 0.0162 | 0.385 | 0.624 | 0.604 | 0.56 | 1.2 |
| ACTATTAGTTGACTTAGGGCAACCGGTACGACGC | 0.0602 | 0.506 | 0.963 | 0.218 | 0.403 | 0.35 | 0.564 | 0.898 | 0.577 | 1.14 |
| TGTCATAGTTCAAAGGTAACGTAAGTATCCACAC | -0.243 | 3.05 | 1.21 | 1.83 | 1.56 | 3.52 | 1.08 | 4.52 | 1.31 | 3.46 |
| CGAACTAGATCAGAACAGGACAGTGAAGGATGAT | 0.901 | 0.144 | 0.0731 | 0.309 | 0.437 | -0.412 | 0.0691 | -0.383 | 0.626 | -0.179 |
| GCTAGGTGGTCAGTAAAAGGTCACACACCGGTCG | 0.659 | 2.52 | 0.634 | 0.226 | 4.93 | 5.02 | 1.22 | 5.97 | 2.31 | 4.34 |
| GCGACTGGGGCAAAGCAGCTTACCATAAGGTTGG | 4.53 | 3.13 | -0.355 | -0.462 | -0.569 | -0.681 | -0.894 | -0.835 | -1.36 | 0.456 |

Reference: the supplement of paper PMC6555819
